NPSR antagonist – antagonists of human neuropeptide S receptor cAMP signaling; Q6W5P4; CHO-NPSR cells, cAMP TR-FRET, antagonist mode; Potency, µM (highest dose often 38.3 µM), for inactives: at the highest dose activity change, negative = inhibition, usual class: inhibitors; actives 1% (n = 220,000); AID 1461; also: nearly all actives have a fitted effect of over 50% in size
Target sequence (Q6W5P4 whole entry, looked up): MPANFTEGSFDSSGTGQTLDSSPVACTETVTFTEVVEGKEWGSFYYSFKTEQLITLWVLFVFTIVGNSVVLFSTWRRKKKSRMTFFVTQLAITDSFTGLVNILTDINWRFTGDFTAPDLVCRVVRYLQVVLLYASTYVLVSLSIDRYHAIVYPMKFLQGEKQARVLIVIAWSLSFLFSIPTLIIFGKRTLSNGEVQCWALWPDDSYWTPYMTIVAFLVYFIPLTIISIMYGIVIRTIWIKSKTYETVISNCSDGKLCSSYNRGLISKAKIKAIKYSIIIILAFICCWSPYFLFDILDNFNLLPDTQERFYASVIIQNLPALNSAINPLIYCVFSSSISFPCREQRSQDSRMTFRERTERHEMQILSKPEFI
HPGD inh – blocks human HPGD enzyme activity; P15428; purified HPGD, NADH fluorescence kinetic, PGE2 substrate; Potency, µM, for inactives: at the highest dose activity change, negative = inhibition, usual class: inhibitors; actives 4.3% (n = 150,000); AID 894; active = well fitted inhibition curve with a large enough effect, not every such curve was filed as active; inconclusive = small, poorly fitted or top-dose-only effect, or another doubt; inactive = no such curve, though single readings can be large or run the other way
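NADH formation kinetics: reaction with 30 uM PGE2 and 1 mM NAD+ (final), 20 nM enzyme, Tris-HCl pH 8 with Tween 20, after 15 min compound preincubation at room temperature. Fluorescence change, last versus first of five reads.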
ALDH1A1 block – inhibitors of human aldehyde dehydrogenase 1A1; P00352; Purified ALDH1A1, NADH fluorescence, propionaldehyde substrate; Potency, µM (series often up to 75.3 µM), without a hit: top-dose activity, negative = inhibition, usual class: inhibitors; actives 7.3% (n = 220,000); active = well fitted inhibition curve with a large enough effect, not every such curve was filed as active; inconclusive = small, poorly fitted or top-dose-only effect, or another doubt; inactive = no such curve, though single readings can be large or run the other way;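 also: plate controls were no enzyme wells and a reference inhibitor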
Tau fibril FP – inhibitors of human tau fibril formation. K18 P301L tau heparin fibrillization, Alexa594 FP, 6 h. P10636. actives 0.39% (n = 280,000). Potency, µM (top dose mostly 57.7 µM), inactives show top-dose activity, negative = inhibition, hits mostly inhibitors; also: nearly all actives have a fitted effect of over 55% in size
Target sequence (P10636 561-689 P618L limits assumed): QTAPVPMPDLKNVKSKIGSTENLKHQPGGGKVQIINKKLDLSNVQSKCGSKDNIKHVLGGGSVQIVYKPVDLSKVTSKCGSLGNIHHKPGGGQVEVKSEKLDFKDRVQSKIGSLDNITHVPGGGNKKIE
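Read-out: fluorescence polarization of Alexa 594-labeled tau (0.24 uM), 555 nm excitation, 632 nm emission. Mixtures held 15 uM unlabeled K18 P301L, compound and 20 uM heparin, pH 7 acetate buffer, incubated 6 hr at 37 C.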
Tau fluor counter – counter-screen for tau fibril formation inhibitors; Potency, µM (series often up to 57.7 µM), for the others: top-dose activity change, negative = decrease; actives 0.93% (n = 280,000); tau K18 P301L Alexa594 fluorescence, heparin fibrillization; AID 1463; also: nearly all actives have a fitted effect of over 55% in size
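Human K18 P301L tau (15 uM unlabeled plus 0.24 uM Alexa 594-labeled, final) in 100 mM sodium acetate pH 7 was mixed with compound and 20 uM heparin and incubated 6 hr at 37 C.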
Tau fibril ThT – inhibitors of human tau fibril formation, thioflavin T binding. actives 2.1% (n = 270,000). Potency, µM (top dose mostly 57.4 µM), for inactives: at the highest dose activity, negative = inhibition, usual class: inhibitors. recombinant tau K18 P301L (four-repeat tau fragment), heparin-induced fibrillization, ThT fluorescence; also: nearly all actives have a fitted effect of over 55% in size
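K18 P301L tau (15 uM + 0.24 uM Alexa 594-tagged), heparin 20 uM, NaOAc pH 7, 6 h 37 C; ThT 30 uM, 1 h RT, ex 450/em 510 nm.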
The depositor's hits bear a star; [ ] = remark or other dose. Only some compounds are listed: those with a hit (about 9.5% of all), similar ones and a draw of the others. Unless noted, calls follow the shape of the dose curve; as a rule, active = well fitted curve in the direction sought with a large enough effect; inconclusive = small, poorly fitted or top-dose-only effect, or another doubt; inactive = no such curve, though single readings can be large; an effect the other way counts as inactive or inconclusive. Unless noted, % is scaled to controls: 0 for no effect and ±100 for the full control effect; potency is read from the fitted curve at half-maximal effect.

What do the screens show for `COc1ccc(N=C2SC(C(=O)N3CCN(c4ccc([N+](=O)[O-])cc4)CC3)CC(=O)N2C)cc1` (stereo unspecified)?
NPSR antagonist: -11%; ALDH1A1 block: 10µM*; Tau fibril FP: -2%; Tau fluor counter: -22%; Tau fibril ThT: inconclusive

How did C[C@@H]1O[C@H]2C3=C(C(=O)[C@H]4O[C@@H]4[C@H]3O)[C@@H]1[C@@H]1[C@@H](C)OC=C3[C@H](O)[C@H]4O[C@@H]4/C(=N\OCc4ccccc4)[C@]312 do in these assays?
ALDH1A1 block: 5%[13.5 µM]; Tau fibril FP: -5%[11.6 µM]; Tau fluor counter: -12%[11.6 µM]; Tau fibril ThT: -14%[11.5 µM]

How did CSc1ccccc1C(=O)Nc1nccs1 do in these assays?
NPSR antagonist: 1%[46.1 µM]; HPGD inh: 16µM*; ALDH1A1 block: inconclusive; Tau fibril FP: 2%; Tau fluor counter: -2%; Tau fibril ThT: 4%

Results for Cc1c(/C=C/C(=O)c2ccc(Cl)s2)cnn1C ?
NPSR antagonist: -17%[46.1 µM]; HPGD inh: inconclusive; ALDH1A1 block: inconclusive; Tau fibril FP: 5%; Tau fluor counter: -4%; Tau fibril ThT: inconclusive

What do the screens show for `COc1ccc(-n2cc(-c3ccccc3)c3c(SC(C)C(C)=O)ncnc32)cc1` (stereo unspecified)?
Tau fibril FP: inconclusive; Tau fluor counter: inconclusive; Tau fibril ThT: -13%

How did O=C(CSc1nnc2ccccn12)Nc1ccccc1C(=O)O do in these assays?
NPSR antagonist: 21%; ALDH1A1 block: -3%; Tau fibril FP: 0%; Tau fluor counter: -9%; Tau fibril ThT: -9%

What do the screens show for `COC1=C(N)C(=O)c2nc(-c3nc(C(=O)O)c(C)c(-c4ccc(OC)c(OC)c4O)c3N)ccc2C1=O`?
NPSR antagonist: 3%; HPGD inh: -14%; ALDH1A1 block: -9%; Tau fibril FP: inconclusive; Tau fluor counter: inconclusive; Tau fibril ThT: 16µM*

Results for COc1ccc(C2=NO[C@@H]3C(=O)N(c4ccc5c(c4)OCCO5)C(=O)[C@H]23)cc1OC ?
NPSR antagonist: -16%[46.1 µM]; HPGD inh: -16%; ALDH1A1 block: inconclusive; Tau fibril FP: -1%; Tau fluor counter: -17%; Tau fibril ThT: inconclusive

Results for COc1ccc(NC(=S)N2CCCC2c2ccc(OC)c(OC)c2)cc1 (stereo unspecified) ?
NPSR antagonist: 10%; ALDH1A1 block: -7%; Tau fibril FP: -7%; Tau fluor counter: -24%; Tau fibril ThT: inconclusive

How did COc1ccc(C(=O)NC(=S)NNC(=O)CNC(=O)C2CCCCC2)cc1 do in these assays?
NPSR antagonist: -8%; ALDH1A1 block: 22µM*; Tau fibril FP: -1%; Tau fluor counter: -3%; Tau fibril ThT: -5%

Results for C#CCn1cc(/C=N/Nc2nc3ccccc3[nH]2)c2ccccc21 ?
NPSR antagonist: 13µM*; HPGD inh: inconclusive; ALDH1A1 block: inconclusive; Tau fibril FP: 4%; Tau fluor counter: -7%; Tau fibril ThT: -6%

What do the screens show for `Cc1ccn2c(=O)cc(CSc3nnc(C)s3)nc2c1`?
Tau fibril FP: 0%; Tau fluor counter: 0%; Tau fibril ThT: -1%

How did Cc1cc(C)cc(NC(=O)C2CCCN(c3nc(C)cc(C)n3)C2)c1 (stereo unspecified) do in these assays?
NPSR antagonist: -17%[46.1 µM]; HPGD inh: -1%; ALDH1A1 block: 1%; Tau fibril FP: -1%; Tau fluor counter: 1%; Tau fibril ThT: -5%

What do the screens show for `COc1ccc2c(c1)c(CC(=O)Nc1c(C)cccc1C)c(C)n2C(=O)c1ccc(Cl)cc1`?
Tau fibril FP: -13%; Tau fluor counter: -4%; Tau fibril ThT: 5%

How did c1ccc(N2CCN(c3nc(NCc4ccco4)c4ccccc4n3)CC2)cc1 do in these assays?
NPSR antagonist: inconclusive; HPGD inh: -17%; ALDH1A1 block: -9%; Tau fibril FP: 3%; Tau fluor counter: 25µM*[quencher]; Tau fibril ThT: inconclusive

What do the screens show for `CCC(CO)Nc1ccc(-c2nn(C)c(=O)c3ccccc23)cc1[N+](=O)[O-]` (stereo unspecified)?
NPSR antagonist: -38%; ALDH1A1 block: 1.4µM*; Tau fibril FP: 10%; Tau fluor counter: -20%; Tau fibril ThT: 25µM*

Results for CCCN=Cc1c(CCC)[nH]n(-c2nc3ccccc3s2)c1=O ?
NPSR antagonist: inconclusive; HPGD inh: -23%; ALDH1A1 block: 14µM*; Tau fibril FP: 1%; Tau fluor counter: -6%; Tau fibril ThT: inconclusive

Results for CCCCCCn1c(CN2CCN(C(=O)c3ccco3)CC2)nc2c1c(=O)n(C)c(=O)n2C ?
NPSR antagonist: -23%[46.1 µM]; HPGD inh: -17%; ALDH1A1 block: 1.3µM*; Tau fibril FP: 13%; Tau fluor counter: 0%; Tau fibril ThT: -9%

What do the screens show for `CCC(=O)c1ccc(OCCSc2ncccn2)cc1`?
NPSR antagonist: -19%[46.1 µM]; HPGD inh: 32µM*; ALDH1A1 block: -6%; Tau fibril FP: -2%; Tau fluor counter: -19%; Tau fibril ThT: inconclusive

How did Cc1cccc(C)c1OCC(=O)Nc1ccccc1C(F)(F)F do in these assays?
NPSR antagonist: -41%; ALDH1A1 block: -5%; Tau fibril FP: 1%; Tau fluor counter: -3%; Tau fibril ThT: -4%

What do the screens show for `COC(=O)c1c(NC(=O)CSc2nnnn2-c2ccccc2)sc2c1CCC(C(C)(C)C)C2` (stereo unspecified)?
NPSR antagonist: -11%[46.1 µM]; HPGD inh: -17%; ALDH1A1 block: 13µM*; Tau fibril FP: -6%; Tau fluor counter: -8%; Tau fibril ThT: -2%

How did Cc1cc(NC(=O)Nc2ccc(F)cc2)no1 do in these assays?
NPSR antagonist: -3%[46.1 µM]; HPGD inh: -13%; ALDH1A1 block: inconclusive; Tau fibril FP: 8%; Tau fluor counter: 4%; Tau fibril ThT: 2%

How did O=S(=O)(Nc1ccc(N=Nc2ccccc2)cc1)c1ccccc1 do in these assays?
NPSR antagonist: -49%; HPGD inh: inconclusive; ALDH1A1 block: 9%; Tau fibril FP: inconclusive; Tau fluor counter: inconclusive; Tau fibril ThT: 16µM*

How did O=S(=O)(c1ccccc1F)N1CCN(Cc2nc3ccccc3[nH]2)CC1 do in these assays?
NPSR antagonist: 8%[46.1 µM]; HPGD inh: -7%; ALDH1A1 block: 11µM*; Tau fibril FP: -3%; Tau fluor counter: -17%; Tau fibril ThT: -4%

Results for Cc1ccc(NC(=O)c2sc3ccccc3c2Cl)cc1 ?
Tau fibril FP: inconclusive; Tau fluor counter: -8%; Tau fibril ThT: inconclusive

Results for CCC(C)c1ccc(C2C3=C(Nc4nc(N)[nH]c(=O)c42)c2ccccc2C3=O)cc1 (stereo unspecified) ?
NPSR antagonist: 4%; ALDH1A1 block: 9%; Tau fibril FP: -5%; Tau fluor counter: inconclusive; Tau fibril ThT: inconclusive

Results for O[C@H]([C@H](O)[C@@H](O)c1nc2ccccc2[nH]1)[C@@H](O)c1nc2ccccc2[nH]1 ?
HPGD inh: 0%; ALDH1A1 block: 6%[13.5 µM]

What do the screens show for `CC(=O)NC1(NC(C)=O)CCN(C)CC1`?
NPSR antagonist: -17%; ALDH1A1 block: 13%; Tau fibril FP: 3%; Tau fluor counter: 1%; Tau fibril ThT: 5%

How did CC(NC(=O)C1CCN(S(=O)(=O)Cc2ccccc2)CC1)c1ccccc1 (stereo unspecified) do in these assays?
Tau fibril FP: -3%; Tau fluor counter: -9%; Tau fibril ThT: -3%
